# According to PubChem BioAssay:
# Active and inactive are the calls of the source.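 The calls were made as follows, unless noted: active = compounds that lower survival of HCT116 colon cancer cells in the luminescence readout, no numeric limit stated; inactive = the rest.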
# How the values were obtained:
# [1] = compounds altering viability of human ES cells (AID 493140; call rule not given here;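 also: cells exposed to compounds for four days before counting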); settings: human embryonic stem cell survival screen; stronger effect = higher value
# [2] = P. berghei load reduction in hepatocytes – cell-based, HepG2, luciferase luminescence, HepG2 viability, primary screen (AID 624349; in the data active = parasite load remaining mostly below about 12%, no sharp cut-off; inactive = mostly above about 10%;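 also: 100% = mean of DMSO negative control wells on the same plate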); settings: P. berghei liver stage in HepG2, luciferase luminescence, concentration not given here; parasite load remaining: stronger effect = lower value; viability: measured here: HepG2 viability without parasites
# [3] = Wnt pathway potentiators raising nuclear beta-catenin – imaging, WNT3A-conditioned medium, mouse C2C12, NPC library, primary screen (AID 1117326; in the data active = nuclear beta-catenin stimulation mostly above about 4.2%, no sharp cut-off; inactive = mostly below about 10%); settings: stronger effect = higher value
# [4] = stimulators of insulin release from INS-1E, primary screen, cell-based, 5 mM glucose, NPC library (AID 1117329;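 active = compound raises insulin release from rat beta cells at 5 mM glucose, no numeric limit stated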); settings: rat INS-1E insulin secretion, at 10 µM, stronger effect = higher value
# [5] = growth inhibition of GSK3B-pretreated HCT116 cells – cell-based, CellTiter-Glo, 0.2 to 20 µM (AID 1117336;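 active = compounds lowering colon cancer cell viability after pretreatment blocking the GSK3B kinase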); settings: HCT116 viability after GSK3B inhibitor, at 20 µM, stronger effect = higher value
# [6] = inhibition of endothelial tube formation, primary screen, imaging, VEGF stimulated, CD31 staining, tube area, NPC library (AID 1117340;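 active = compound that reduces growth-factor-driven endothelial tube area in a mixed cell culture, no cutoff stated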); settings: VEGF-stimulated ADSC/ECFC co-culture, at 10 µM, stronger effect = higher value
# [7] = GLP1 release stimulators, primary, NCI-H716, NPC library (AID 1117341;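 active = compound raises GLP1 secretion from the human gut endocrine cells, with no numeric limit stated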); settings: NCI-H716 cells, at 10 µM, stronger effect = higher value
# [8] = HCT116 colon cancer cell growth inhibition, primary screen, CellTiter-Glo luminescence, NPC library (AID 1117342); settings: at 20 µM (top of the series)
# [9] = reduced SW480 viability measured with CellTiter-Glo, NPC library, primary (AID 1117343;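 active = compounds that lower viability of the colon cancer cells in the luminescence readout, with no numeric limit stated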); settings: CellTiter-Glo luminescence; at 20 µM (top of the series) unless noted
# [10] = NPC library primary testing for decreased DLD-1 cell viability via CellTiter-Glo (AID 1117346;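 active = compounds that lower survival of DLD-1 colon cancer cells in the luminescence readout, no cutoff given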); settings: DLD-1 viability, CellTiter-Glo luminescence; at 20 µM (top of the series)
# [11] = viability loss with induced miR-34 in A549 – imaging, A549 dox-inducible miR-34, nuclei and caspase counts, primary screen (AID 1347080;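 active = compounds whose cell count with miR-34 switched on is under 0.7 times the count with it off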); settings: A549 miR-34 inducible, Hoechst nuclei count, 48 h
# [12] = MELAS cybrid and Rieske KO viability enhancers – cell-based, MELAS cybrids, Rieske KO mouse fibroblasts, CellTiter-Glo, primary screen (AID 1508586;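 active = mean z-score across replicates of 1.96 or higher in either the MELAS or the Rieske mutant cell line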;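 also: z relative to plate mean and SD of compound and empty wells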); settings: low glucose
# [13] = target: NAD(+) hydrolase SARM1 (Homo sapiens) (UniProt Q6SZW1); experiment: blocking NAD cleavage by SARM1 SAM-TIR – cell lysate, NAD-Glo luminescence (AID 1508614;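 active = compound whose remaining NAD level is above about 45 nM, limit read from the data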;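 also: higher remaining NAD means stronger inhibition of SARM1 NADase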); settings: SAM-TIR HEK293T lysate NADase, at 1 µM, stronger effect = higher value
# Sequence of NAD(+) hydrolase SARM1 (Homo sapiens) (Q6SZW1 whole entry, looked up, the tested form may be a part): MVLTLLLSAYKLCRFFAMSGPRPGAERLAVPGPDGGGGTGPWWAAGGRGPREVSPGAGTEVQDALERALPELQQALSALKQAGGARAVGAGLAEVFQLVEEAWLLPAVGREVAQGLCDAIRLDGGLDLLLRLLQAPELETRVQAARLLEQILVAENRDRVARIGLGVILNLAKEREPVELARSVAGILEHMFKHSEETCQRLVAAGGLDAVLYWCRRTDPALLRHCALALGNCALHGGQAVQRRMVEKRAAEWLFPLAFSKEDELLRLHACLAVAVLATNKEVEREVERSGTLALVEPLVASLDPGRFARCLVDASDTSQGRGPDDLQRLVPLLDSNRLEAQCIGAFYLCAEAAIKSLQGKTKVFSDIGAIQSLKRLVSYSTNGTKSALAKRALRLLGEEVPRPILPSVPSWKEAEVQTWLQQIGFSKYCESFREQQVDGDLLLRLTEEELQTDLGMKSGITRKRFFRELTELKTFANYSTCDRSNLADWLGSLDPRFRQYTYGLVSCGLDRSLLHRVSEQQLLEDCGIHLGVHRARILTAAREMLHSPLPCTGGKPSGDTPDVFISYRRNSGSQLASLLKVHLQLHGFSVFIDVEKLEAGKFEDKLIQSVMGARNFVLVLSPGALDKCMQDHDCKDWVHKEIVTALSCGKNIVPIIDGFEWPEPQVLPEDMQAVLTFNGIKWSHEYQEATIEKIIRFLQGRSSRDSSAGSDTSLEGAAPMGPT
# [14] = target: Mitogen-activated protein kinase 7 (Homo sapiens) (UniProt Q13164); experiment: Gal4-ERK5 driven luciferase induction – cell-based, HTS, primary screen (AID 1508626;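 active = luciferase signal above three times the same-plate solvent-only control wells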;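 also: luciferase driven by Gal4-ERK5 fusion binding five Gal4 sites before minimal TATA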); settings: HeLa Gal4-ERK5 transactivation, 18 h, at 5 µM, stronger effect = higher value
# Sequence of Mitogen-activated protein kinase 7 (Homo sapiens) (Q13164 whole entry, looked up, the tested form may be a part): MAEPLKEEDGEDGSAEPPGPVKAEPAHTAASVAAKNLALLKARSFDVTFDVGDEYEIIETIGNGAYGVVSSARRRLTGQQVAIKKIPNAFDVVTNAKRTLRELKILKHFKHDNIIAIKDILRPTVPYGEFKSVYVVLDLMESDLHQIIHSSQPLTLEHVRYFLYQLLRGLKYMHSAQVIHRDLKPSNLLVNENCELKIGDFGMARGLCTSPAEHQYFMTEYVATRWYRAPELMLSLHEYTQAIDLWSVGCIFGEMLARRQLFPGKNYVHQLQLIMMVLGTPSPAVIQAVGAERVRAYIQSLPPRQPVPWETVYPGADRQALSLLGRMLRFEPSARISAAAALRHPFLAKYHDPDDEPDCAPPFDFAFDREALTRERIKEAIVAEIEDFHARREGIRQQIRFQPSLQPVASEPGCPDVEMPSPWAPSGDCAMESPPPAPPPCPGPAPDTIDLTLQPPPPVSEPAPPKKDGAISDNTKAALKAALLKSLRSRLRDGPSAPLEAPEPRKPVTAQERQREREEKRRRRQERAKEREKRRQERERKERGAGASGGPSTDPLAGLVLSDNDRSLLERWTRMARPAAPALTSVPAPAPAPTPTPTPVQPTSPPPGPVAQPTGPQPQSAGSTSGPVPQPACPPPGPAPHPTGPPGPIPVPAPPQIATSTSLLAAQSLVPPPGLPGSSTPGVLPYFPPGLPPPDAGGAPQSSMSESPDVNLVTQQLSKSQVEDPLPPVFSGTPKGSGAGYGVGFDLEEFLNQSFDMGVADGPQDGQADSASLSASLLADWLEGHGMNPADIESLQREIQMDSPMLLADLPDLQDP
# [15] = stronger effect = lower value, cell number ratio, induced over uninduced
# [16] = measured here: relative caspase fold change +Dox/-Dox
# [17] = measured here: total cells with miR-34 induction, stronger effect = lower value
# [18] = measured here: total cells without miR-34 induction
# [19] = MELAS cybrid survival, CellTiter-Glo 48 h, stronger effect = higher value
# [20] = Rieske KO mouse fibroblast survival, CellTiter-Glo 72 h
SMILES,survival [1],parasite load remaining [2],viability [2],nuclear beta-catenin stimulation ([3]; at 10 µM),"nuclear beta-catenin stimulation ([3]; stimulation, at 2 µM)",insulin secretion stimulation [4],viability decrease [5],tube area decrease [6],GLP1 secretion stimulation [7],inhibition of viability [8],viability decrease (inhibition) [9],viability decrease (inhibition) [10],"fold change [11, 15]","fold change [11, 16]","cell count [11, 17]","cell count [11, 18]","z-score [12, 19]","z-score [12, 20]",remaining NAD [13],luciferase signal [14]
C[C@]12CC[C@H]3[C@@H](CCC4=CC(=O)CC[C@@]43C)[C@@H]1CC[C@@H]2C(=O)CO,2.75 (inactive),95.4% (inactive),96.9%,3.8% (inactive),5.6%,0.8% (inactive),-35.8% (inactive),34.3% (inactive),2.7% (inactive),27.8% (inactive),23.6% (inactive),8.8% (inactive),0.793 (inactive),1.3,7560,9530,-0.237 (inactive),0.173,,
C1CCN2C[C@@H]3C[C@@H](CN4CCCC[C@@H]34)[C@H]2C1,,47.2% (inactive),113%,-0.4% (inactive),-0.5%,15.2% (inactive),5.9% (inactive),-8.8% (inactive),1.2% (inactive),22.6% (inactive),3.2% (inactive),4.2% (inactive),0.853 (inactive),1.2,8930,10500,,,10 nM (inactive),60 AU (inactive)
Clc1cc(Cl)c(OCC#CI)cc1Cl,,,,62.3% (active),21.7%,9.6% (inactive),93.8% (active),106% (active),-0.7% (inactive),92% (active),100% (active),98.1% (active),,,,,-0.965,8.41,,
COc1cc(O)c(C(=O)c2ccccc2)cc1S(=O)(=O)O,,,,-0.8% (inactive),0.1%,-1.1% (inactive),-7.35% (inactive),-4.4% (inactive),-0.7% (inactive),-1.4% (inactive),-19.9% (inactive),4.15% (inactive),,,,,,,10 nM (inactive),
CC[C@H](C)[C@H](N)C(=O)O,,,,2.1% (inactive),4.3%,-0.7% (inactive),-17.5% (inactive),27% (inactive),-0.4% (inactive),-13.2% (inactive),0.9% (inactive),-7.9% (inactive),,,,,,,10 nM (inactive),
CC(CN(C)C)C(C)(O)Cc1ccc(Cl)cc1 (stereo unspecified),,,,-2% (inactive),-0.8%,7.5% (inactive),-15% (inactive),7.9% (inactive),-2% (inactive),17.4% (inactive),-0.8% (inactive),-9.1% (inactive),,,,,0.453 (inactive),-0.0123,,
CN(C)CCOC1=Cc2ccccc2Sc2ccc(Cl)cc21,,,,31.6% (inactive),-1%,14.5% (inactive),99.3% (active),89.3% (active),-2.6% (inactive),99% (active),102% (active),97.6% (active),,,,,0.153 (inactive),0.114,,
CCC1C(=O)OCC1Cc1cncn1C (stereo unspecified),,,,0.7% (inactive),20%,3.7% (inactive),2.7% (inactive),-1.1% (active),1.2% (inactive),8.9% (inactive),-14.8% (inactive),-20.6% (inactive),,,,,,,,
OC[C@@H](O)[C@@H](O)[C@H](O)[C@H](O)CO,,,,0.7% (inactive),0.6%,-2% (inactive),-4.45% (inactive),4.3% (inactive),1.1% (inactive),-9.6% (inactive),40.5% (inactive),8.25% (inactive),,,,,,,10 nM (inactive),
O=C(NCCCN1CCOCC1)c1ccc(Cl)cc1,,,,0.6% (inactive),1%,1.5% (inactive),1.5% (inactive),12.7% (inactive),-0.3% (inactive),0% (inactive),18.6% (inactive),1.05% (inactive),,,,,,,10 nM (inactive),
O=C1OC2(c3ccccc31)c1cc(I)c(O)c(I)c1Oc1c2cc(I)c(O)c1I,,,,1.2% (inactive),1.9%,1.6% (inactive),-45.8% (inactive),12% (inactive),24.3% (active),-2.6% (inactive),24.4% (inactive),-14.4% (inactive),,,,,,,10 nM (inactive),
C#C[C@]1(O)CC[C@H]2[C@@H]3CCc4cc(OC5CCCC5)ccc4[C@H]3CC[C@@]21C,,,,54.3% (active),0.5%,0.3% (inactive),102% (active),46.9% (active),32.5% (active),101% (active),145% (active),105% (active),,,,,,,10 nM (inactive),
N#Cc1cc(NC(=O)C(=O)O)c(Cl)c(NC(=O)C(=O)O)c1,,,,3.5% (inactive),1.2%,2.2% (inactive),-38.9% (inactive),-0.9% (inactive),-0.9% (inactive),-4.9% (inactive),25.7% (inactive),-16.9% (inactive),,,,,-0.414 (inactive),-0.697,,
O=P(O)(O)C(Cl)(Cl)P(=O)(O)O,,33.9% (inactive),100%,1% (inactive),0.9%,5.1% (inactive),-1.2% (inactive),26.4% (inactive),-4.3% (inactive),11.1% (inactive),26.6% (inactive),-2.9% (inactive),,,,,0.218 (inactive),-0.285,,
